The term AC50 denotes the concentration at which the activity in the assay is half-maximal.

The values that follow come from PubChem BioAssay (EPA / NIEHS).

Read-out in test [1]: Macrophage colony-stimulating factor (MCSF), CSF1 (gene 1435)
Briefly: BSK_hDFCGF_MCSF: BioMAP Diversity Plus: hDFCGF Assay for Macrophage colony-stimulating factor (MCSF) Biomarker Activity (AID 2283060). The following applies: primary human foreskin fibroblasts; actives raise or lower the signal. In a few lines: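 M-CSF levels read by ELISA at 24 h post-dosing in human skin fibroblasts. Parallel cultures stained with SRB assessed cytotoxicity at the same time point; response fitted in both directions against the DMSO baseline.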

The nature of test [2]: BSK_hDFCGF_SRB: Viability Assessment in the BioMAP Diversity Plus: hDFCGF Assay (AID 2283061).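 Note: cells exposed to compound for 24 h before the read.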 As to conditions: primary human foreskin fibroblasts. In a few lines:
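Viability was read as total protein: after 10% TCA fixation, wells were stained with 0.1% sulforhodamine B and read at 560 nm. Primary human foreskin fibroblasts were dosed for 24 h, with bidirectional fitting versus DMSO.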

Read-out in test [3]: TIMP metallopeptidase inhibitor 1 (TIMP1), TIMP1 (gene 7076)
Nature of the test: BSK_hDFCGF_TIMP1: BioMAP Diversity Plus: hDFCGF Assay for TIMP metallopeptidase inhibitor 1 (TIMP1) Biomarker Activity (AID 2283062). The following applies: primary human foreskin fibroblasts; actives raise or lower the signal. In a few lines: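 TIMP-1 measured by ELISA 24 h after chemical dosing of primary human skin fibroblasts, with gain or loss fitted relative to DMSO. Parallel SRB staining (560 nm) monitored overt cytotoxicity.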

Read-out in test [4]: Monokine induced gamma interferon (MIG), CXCL9 (gene 4283)
Nature of the test: BSK_hDFCGF_MIG: BioMAP Diversity Plus: hDFCGF Assay for Monokine induced gamma interferon (MIG) Biomarker Activity (AID 2283063). The following applies: primary human foreskin fibroblasts; actives raise or lower the signal. In a few lines: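 Human primary foreskin fibroblasts in the hDFCGF system, exposed to test chemical for 24 h; MIG measured by ELISA. Bidirectional curve fitting against DMSO negative control as activity baseline.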

Read-out in test [5]: Matrix Metallopeptidase 1 (MMP1), MMP1 (gene 4312)
Briefly: BSK_hDFCGF_MMP1: BioMAP Diversity Plus: hDFCGF Assay for Matrix Metallopeptidase 1 (MMP1) Biomarker Activity (AID 2283064). The following applies: primary human foreskin fibroblasts; actives raise or lower the signal. The essentials:
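Primary human foreskin fibroblasts exposed to chemicals for 24 h; MMP1 measured by ELISA. Cytotoxicity tracked by SRB staining in parallel cultures; bidirectional fit relative to DMSO.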

Read-out in test [6]: Vascular cell adhesion molecule 1 (VCAM1), VCAM1 (gene 7412)
Briefly: BSK_hDFCGF_VCAM1: BioMAP Diversity Plus: hDFCGF Assay for Vascular cell adhesion molecule 1 (VCAM1) Biomarker Activity (AID 2283065).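 For AC50: VCAM-1 protein level quantified by ELISA after 24 h chemical exposure.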 The following applies: primary human foreskin fibroblasts; actives raise or lower the signal. The essentials:
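ELISA readout of VCAM-1 on human dermal fibroblast primary cultures, 24 h after chemical exposure. Gain or loss of signal fitted in both directions against DMSO baseline.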

Read-out in test [7]: Plasminogen activator inhibitor-1 (PAI1), SERPINE1 (gene 5054)
Nature of the test: BSK_hDFCGF_PAI1: BioMAP Diversity Plus: hDFCGF Assay for Plasminogen activator inhibitor-1 (PAI1) Biomarker Activity (AID 2283066). As to conditions: primary human foreskin fibroblasts; actives raise or lower the signal. The essentials:
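Primary dermal fibroblasts (human foreskin), hDFCGF system; compound 24 h; PAI-1 by ELISA; bidirectional fit vs DMSO control.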

Read-out in test [8]: Intercellular Adhesion Molecule 1 (ICAM1), ICAM1 (gene 3383)
Nature of the test: BSK_KF3CT_ICAM1: BioMAP Diversity Plus: KF3CT Assay for Intercellular Adhesion Molecule 1 (ICAM1) Biomarker Activity (AID 2283067). As to conditions: primary human keratinocytes with fibroblasts; actives raise or lower the signal. The essentials: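 Cell-surface ICAM-1 was measured by ELISA 24 h after dosing primary human skin keratinocytes co-cultured with fibroblasts. Parallel SRB staining tracked overt cytotoxicity. Gain or loss of signal was fitted relative to DMSO.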

Read-out in test [9]: Interferon-gamma inducible Protein 10 (IP10), CXCL10 (gene 3627)
Briefly: BSK_KF3CT_IP10: BioMAP Diversity Plus: KF3CT Assay for Interferon-gamma inducible Protein 10 (IP10) Biomarker Activity (AID 2283068). The following applies: primary human keratinocytes with fibroblasts; actives raise or lower the signal. The essentials: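 Human keratinocyte plus foreskin fibroblast primary co-culture exposed to test chemical for 24 h; IP-10 measured by ELISA. Concentration-response fitted bidirectionally against DMSO control as baseline.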

The nature of test [10]: BSK_KF3CT_SRB: Viability Assessment in the BioMAP Diversity Plus: KF3CT Assay (AID 2283069).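 Note: total protein by sulforhodamine B staining as a cytotoxicity measure; read 24 h after compound addition.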 As to conditions: primary human keratinocytes with fibroblasts. In a few lines: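 Human keratinocyte and foreskin fibroblast co-culture exposed to chemical for 24 h. Total protein measured in parallel cultures by 0.1% sulforhodamine B staining after 10% TCA fixation, read at 560 nm; bidirectional fit relative to DMSO.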

Read-out in test [11]: Interleukin-1 alpha (IL1a), IL1A (gene 3552)
Briefly: BSK_KF3CT_IL1a: BioMAP Diversity Plus: KF3CT Assay for Interleukin-1 alpha (IL1a) Biomarker Activity (AID 2283070). As to conditions: primary human keratinocytes with fibroblasts; actives raise or lower the signal. The essentials: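 Primary human keratinocyte plus foreskin fibroblast co-culture, dosed and measured at 24 h in 96-well plates. IL-1a level quantified by ELISA; bidirectional fit relative to DMSO.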

Read-out in test [12]: TIMP metallopeptidase inhibitor 2 (TIMP2), TIMP2 (gene 7077)
Briefly: BSK_KF3CT_TIMP2: BioMAP Diversity Plus: KF3CT Assay for TIMP metallopeptidase inhibitor 2 (TIMP2) Biomarker Activity (AID 2283071). As to conditions: primary human keratinocytes with fibroblasts; actives raise or lower the signal. In a few lines: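 Cells: human keratinocytes co-cultured with foreskin fibroblasts. Treat with chemical, 24 h. Measure TIMP-2 by ELISA; fit curves bidirectionally vs DMSO baseline.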

Read-out in test [13]: C-C motif chemokine 2 (Homo sapiens) (UniProt P13500)
Briefly: BSK_KF3CT_MCP1: BioMAP Diversity Plus: KF3CT Assay for Monocyte Chemoattractant Protein 1 (MCP1/CCL2) Biomarker Activity (AID 2283073). As to conditions: primary human keratinocytes with fibroblasts; actives raise or lower the signal. In a few lines:
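ELISA read-out of MCP-1, 24 h post-dose, in primary human skin keratinocytes co-cultured with fibroblasts. Parallel SRB staining monitors cytotoxicity; changes fitted both directions relative to DMSO.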

Read-out in test [14]: urokinase plasminogen activator (uPA), PLAU (gene 5328)
Briefly: BSK_KF3CT_uPA: BioMAP Diversity Plus: KF3CT Assay for urokinase plasminogen activator (uPA) Biomarker Activity (AID 2283075). As to conditions: primary human keratinocytes with fibroblasts; actives raise or lower the signal. In a few lines: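 Primary human keratinocyte/foreskin fibroblast co-culture exposed to chemical; uPA measured by ELISA at 24 h. Bidirectional fit versus DMSO, with parallel SRB total-protein staining for cytotoxicity.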

Read-out in test [15]: CD40, CD40 (gene 958)
Briefly: BSK_LPS_CD40: BioMAP Diversity Plus: LPS Assay for CD40 Biomarker Activity (AID 2283076). As to conditions: primary human HUVEC with PBMC; actives raise or lower the signal. The essentials: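 In the LPS system of human endothelial cells with peripheral blood mononuclear cells, CD40 levels were read by ELISA 24 h post-treatment. Signal changes in either direction were fitted against the DMSO baseline, with parallel SRB protein staining.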

Read-out in test [16]: E-selectin (Homo sapiens) (UniProt P16581)
Briefly: BSK_LPS_Eselectin: BioMAP Diversity Plus: LPS Assay for Eselectin Biomarker Activity (AID 2283077). As to conditions: primary human HUVEC with PBMC; actives raise or lower the signal. The essentials:
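E-selectin ELISA on LPS-stimulated endothelial cell/PBMC co-cultures, read 24 h post-treatment; gains and losses fitted against DMSO. Parallel SRB staining (0.1% SRB after 10% TCA fixation, 560 nm) flags overt cytotoxicity.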

Read-out in test [17]: Interleukin-8 (IL8), CXCL8 (gene 3576)
Briefly: BSK_LPS_IL8: BioMAP Diversity Plus: LPS Assay for Interleukin-8 (IL8) Biomarker Activity (AID 2283078). The following applies: primary human HUVEC with PBMC; actives raise or lower the signal. In a few lines: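 ELISA read-out of IL-8 after 24 h chemical treatment of LPS-activated endothelial/PBMC human primary co-cultures. Changes either up or down relative to DMSO; overt cytotoxicity checked by sulforhodamine B staining in parallel wells.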

A short description of test [18]: BSK_LPS_SRB: Viability Assessment in the BioMAP Diversity Plus: LPS Assay (AID 2283079).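 Note: total protein by sulforhodamine B absorbance as a cytotoxicity measure; measured one day after compound addition.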 The following applies: primary human HUVEC with PBMC. In a few lines:
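SRB viability endpoint: cells fixed with 10% TCA, stained with 0.1% SRB, read at 560 nm, 24 h post-dose. HUVEC/PBMC co-culture; signal change in either direction scored relative to DMSO.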

Read-out in test [19]: Interleukin-1 alpha (IL1a), IL1A (gene 3552)
Nature of the test: BSK_LPS_IL1a: BioMAP Diversity Plus: LPS Assay for Interleukin-1 alpha (IL1a) Biomarker Activity (AID 2283080). The following applies: primary human HUVEC with PBMC; actives raise or lower the signal. In a few lines:
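Readout is IL-1a level by ELISA, 24 h post-dose, fitted as gain or loss relative to DMSO. System: LPS-activated human primary co-culture of vascular endothelium and peripheral blood mononuclear cells, with parallel SRB total-protein cytotoxicity.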

Each structure is given as a SMILES string. A structure can be active in one record and inactive in another. Active and inactive are the calls of the source. Rule for the calls: active = hit-call score of the fitted dose curve at least 0.9, where 1 is the maximum; inactive = score below 0.9.

E-selectin (Homo sapiens), sequence (P16581 whole entry, looked up): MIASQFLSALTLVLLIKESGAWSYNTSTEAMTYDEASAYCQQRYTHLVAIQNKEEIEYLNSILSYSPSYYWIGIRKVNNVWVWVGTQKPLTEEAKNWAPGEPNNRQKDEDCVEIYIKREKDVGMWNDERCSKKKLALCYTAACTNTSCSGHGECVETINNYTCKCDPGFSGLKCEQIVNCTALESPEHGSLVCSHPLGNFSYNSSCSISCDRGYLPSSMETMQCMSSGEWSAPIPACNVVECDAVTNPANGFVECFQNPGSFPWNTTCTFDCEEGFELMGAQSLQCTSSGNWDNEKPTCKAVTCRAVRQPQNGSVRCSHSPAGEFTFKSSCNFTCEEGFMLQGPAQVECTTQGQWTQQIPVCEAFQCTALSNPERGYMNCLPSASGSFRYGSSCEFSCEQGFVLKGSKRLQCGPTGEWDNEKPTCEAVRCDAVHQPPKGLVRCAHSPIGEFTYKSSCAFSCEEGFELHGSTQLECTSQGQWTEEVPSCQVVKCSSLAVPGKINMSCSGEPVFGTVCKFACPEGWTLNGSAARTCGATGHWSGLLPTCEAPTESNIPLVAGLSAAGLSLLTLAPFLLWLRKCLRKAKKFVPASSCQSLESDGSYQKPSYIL

On to `CCCCCCCCCCCCCCCC[N+](C)(C)Cc1ccccc1`, for which the AC50 in test [1] is 1.97 µM (active); in [2] it was 5.13 µM (active); in [3], 1.71 µM (active); in [4], 3.62 µM (active); in test [5], 4.17 µM (active); in test [6], 1.91 µM (active). Besides, the concentration at half-maximal activity (AC50) in test [7] is 1.52 µM (active); in [8], 6.06 µM (active); in test [9] it was 3.64 µM (active); in [10], 5.1 µM (active); in test [11], 3.72 µM (active); in test [12], 1.9 µM (active). The concentration at half-maximal activity (AC50) is 3.15 µM (active) in test [13]; 2.39 µM (active) in [14]; 13 µM (active) in [15]; 4.01 µM (active) in test [16]; 5.25 µM (active) in test [17]; 5.2 µM (active) in [18]. Besides, in test [19], the AC50 was 9.26 µM (active).
Regarding `CCCCCCCOC(=O)c1ccccc1C(=O)OCCCCCCC`, the result in test [1], in test [2], in test [3], in test [4], in [5] and in test [6] was inactive. Also, the outcome in test [7], in [8], in test [9], in test [10], in [11] and in [12] was inactive. The outcome in [13], in test [14], in [15], in test [16], in [17] and in test [18] was inactive. Also, the outcome in test [19] was inactive.
Turning to `O=P(O)(O)OCCC(F)(F)C(F)(F)C(F)(F)C(F)(F)C(F)(F)C(F)(F)F`, the result in test [1], in test [2], in [3], in test [4], in test [5] and in test [6] was inactive. The result in [7], in test [8], in [9], in test [10], in [11] and in [12] was inactive. The result in test [13], in test [14], in test [15], in test [16], in test [17] and in [18] was inactive. Also, the AC50 in test [15] was 0.823 µM (active).
For `C=CC(=O)OCC(F)(F)C(F)(F)C(F)(F)C(F)(F)C(F)(F)C(F)(F)C(F)(F)F`, the outcome in test [1], in [2], in [3], in [4], in [5] and in [6] was inactive. Further, the result in [7], in test [8], in [9], in test [10], in [11] and in [12] was inactive. Also, the result in test [13], in test [14], in test [15], in test [16], in [17] and in test [18] was inactive.
